# Compound activity (PubChem BioAssay)
# Compounds with a hit are over-represented: about 5.7% of the library has one in this group of screens.
# A549 viability = counter-screen for Nrf2 inhibitors: cytotoxicity in A549 cells | AID 504648 | hit rate 0.16% among 390,000 | Potency, µM (titrated, usually from 46 µM), inactives show at the highest dose activity change, negative = cytotoxicity, usual class: inhibitors | A549 ARE-Fluc cells, CellTiter-Fluor viability, 18-24 h; note: potency is the fitted concentration of half-maximal effect
#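 A549 ARE_Fluc cells in 5% FBS OPTI-MEM were exposed to compounds in concentration-response for 18-24 h at 37 deg C. Viability was read by CellTiter-Fluor fluorescence (Ex 405/Em 525) after 30 min, before the luciferase read.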
# Nrf2 inh = inhibitors of Nrf2 signaling | Potency, µM (top dose mostly 46 µM), without a hit: at the highest dose activity change, negative = inhibition, usual class: inhibitors | hit rate 2.1% among 360,000 | A549 ARE-Fluc reporter, luciferase luminescence, 18-24 h | AID 504444; note: potency is the fitted concentration of half-maximal effect; nearly all actives have a fitted effect of over 60% in size
#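 Quantitative HTS in A549 cells stably bearing an antioxidant response element-firefly luciferase construct. Inhibition of Nrf2-driven transcription was scored by luminescence after 18-24 h of compound exposure at 37 °C.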
# PI4K2A block = PI4K2A (human) kinase inhibition; hit rate 0.13% among 420,000; purified PI4K2A, ADP-Glo luminescence, 1 h; hits give low values; activity change, negative = inhibition, % at 76.9 µM; AID 1346378; in the data active = activity change below about -50%; inconclusive = mostly about -30% to -49%;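 note: -100% = wells without enzyme as full effect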
# Target sequence (Q9BTU6 whole entry, looked up): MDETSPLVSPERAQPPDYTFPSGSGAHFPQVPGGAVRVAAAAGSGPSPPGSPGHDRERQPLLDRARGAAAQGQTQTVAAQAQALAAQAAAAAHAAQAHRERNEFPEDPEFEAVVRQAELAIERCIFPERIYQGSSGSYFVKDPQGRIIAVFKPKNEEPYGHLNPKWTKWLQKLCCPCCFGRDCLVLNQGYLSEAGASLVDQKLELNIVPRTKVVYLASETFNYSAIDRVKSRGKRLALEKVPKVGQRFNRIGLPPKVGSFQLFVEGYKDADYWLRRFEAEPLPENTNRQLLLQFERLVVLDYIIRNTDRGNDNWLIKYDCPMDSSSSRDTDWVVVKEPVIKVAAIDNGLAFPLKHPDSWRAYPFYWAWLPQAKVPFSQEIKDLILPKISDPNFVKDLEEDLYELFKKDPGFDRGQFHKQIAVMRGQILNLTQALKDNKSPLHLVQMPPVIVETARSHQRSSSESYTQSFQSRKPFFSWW
#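 ADP-Glo luminescence measured ADP generated by PI4K2A enzyme (4 ug/mL before mixing) with 1.2 mM PI substrate (pre-mix) and 300 microM ATP (pre-mix). Tris pH7.5 buffer with MgCl2, Triton X-100; 1 h reaction at ambient temperature.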
# Giardia kill = kills Giardia lamblia; Giardia lamblia trophozoite viability; activity change, % at 7.66 µM, hits read low; hit rate 0.15% among 340,000; AID 540267; in the data active = activity change below about -80%; inconclusive = between about -30% and that limit;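 note: parasites exposed to compound for two days anaerobically before the ATP read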
#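 Trophozoites 100 cells/well + cpd; 48 hrs, 37 deg C, anaerobic. ATPLite 1-Step added, 15-30 min RT, luminescence read (ATP-based viability).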
# KB-V1 cytotox = kills drug-selected multidrug resistant KB-V1 cells | KB-V1 MDR cells viability, CellTiter-Glo, 72 h | Potency, µM (doses to about 46.1 µM), most hits filed as cytotoxic | hit rate 3.4% among 400,000 | AID 1347076; note: potency is the fitted concentration of half-maximal effect; nearly all actives have a fitted effect of over 60% in size
#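 KB-V1, DMEM (no phenol red) + 10% FBS; cpd pin-transferred, titration series; 72 h, 37 degrees C; CellTiter-Glo, luminescence. Data normalized, curve-fit.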
# KB-3-1 tox = KB-3-1 parental cell cytotoxicity. KB-3-1 viability, CellTiter-Glo ATP luminescence, 72 h. AID 1347075. Potency, µM (top dose mostly 46.1 µM), actives largely listed as cytotoxic. hit rate 1.4% among 400,000; note: potency is the fitted concentration of half-maximal effect; nearly all actives have a fitted effect of over 60% in size
#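 Viability of parental KB-3-1 cells, measured by CellTiter-Glo luminescence, followed a 72 h incubation at 37 °C with pinned compounds in phenol-red-free DMEM containing 10% FBS.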
# Starred values were filed as active, the others as inactive; i = inactive; ? = inconclusive; nt = not tested or not shown. Unless noted, calls come from the whole dose curve; as a rule, active = well fitted curve in the direction sought with a large enough effect; inconclusive = small, poorly fitted or top-dose-only effect, or another doubt; inactive = no such curve, though single readings can be large; an effect the other way counts as inactive or inconclusive. Unless noted, % is set by controls: 0 for no effect and ±100 for the full control effect.
SMILES,A549 viability,Nrf2 inh,PI4K2A block,Giardia kill,KB-V1 cytotox,KB-3-1 tox
CCOc1ccc(Oc2c(Cl)cnn(Cc3cccc4ccccc34)c2=O)cc1,nt,nt,-1.3,nt,nt,nt
CCc1nc(SCC(=O)N2CCN(C(=O)c3ccco3)CC2)c2c3c(sc2n1)CCCC3,5.6%,-22.4%,-6.0,4.4,?,i
COCCCN1C(=O)[C@H](CC(=O)NCC2CCCCC2)[C@]2(C(=O)OC)CCCCC=C12,nt,nt,1.0,nt,nt,nt
CC(=O)N[C@@H]1C[C@@H]2O[C@H](CO)CC[C@@H]2O[C@@H]1CCc1ccc(-c2ccc(F)cc2)cc1,nt,nt,0.0,nt,nt,nt
Cc1ccc(N2CCN(C(=O)CCS(=O)(=O)c3cc4c(cc3Cl)NC(=O)CO4)CC2)c(C)c1,-16.4%,25.9µM*,0.3,nt,i,i
Oc1ccc(Cl)c(CN2CCN(c3ncc(Cc4ccccc4)cn3)CC2)c1,nt,nt,1.7,nt,16.4µM*,?
Cc1ccccc1-n1c(SCC(=O)Nc2ccc3c(c2)OCO3)nnc1-c1ccccn1,?,?,-2.0,-1.5,2.06µM*,?
O=C(c1cc(COc2ccc(F)cc2Cl)on1)N1CCCC(OCc2cccnc2)C1 (centres undefined),-1.5%,-15.4%,6.4,12.2,9.2µM*,i
S=C(NCC1(c2ccccc2)CCCC1)Nc1ccccc1,-7.2%,16.4µM*,6.2,7.8,i,?
Cc1cc(C)c(NC(=O)c2sc3nc(C)cc(C)c3c2NC(=O)c2ccccc2)c(C)c1,-6.9%,-16.3%,-0.8,nt,nt,nt
COc1ccc(-c2cc(C(F)(F)F)nc(SCC(=O)NCc3ccco3)n2)cc1OC,-0.2%,-0.5%,1.0,-10.3,i,i
Fc1cccc(Cl)c1Cn1nnc2c(NCc3ccccn3)ncnc21,2.3%,-18.7%,-14.7,-5.1,?,i
Cc1ccc(Cl)cc1N1CCN(C(=O)CN(C2CCCCC2)S(C)(=O)=O)CC1,-10.2%,18.4µM*,1.9,-3.8,i,?
CC(C)(C)OC(=O)NCCCCCNC(=O)c1[nH]cnc1C(=O)Nc1ccc(Cl)cc1,?,16.4µM*,2.4,37.7,i,?
CCC(=O)N(C1=C(NC)C(=O)c2ccccc2C1=O)C(C)C,?,16.4µM*,-14.1,-29.7,?,2.59µM*
Cc1cccc2cc(C#N)c(NCCCNS(=O)(=O)c3ccc(Cl)cc3)nc12,-0.5%,-28.4%,0.0,1.6,9.2µM*,?
O=C1NCCc2c1[nH]c1ccccc21,-9.8%,-3.7%,1.7,1.1,6.51µM*,?
CC1Cc2cc(S(=O)(=O)NCc3ccc(N(C)C)cc3)ccc2N1C(=O)C1CCC1 (centres undefined),-2.5%,23.1µM*,-4.3,nt,i,?
O=C(Nc1nc2c(Cl)cccc2s1)c1ccc([N+](=O)[O-])o1,-10.2%,5.7%,-2.0,-100.6*,i,?
CC1(c2nnnn2Cc2ccccc2)CSCC(=O)N1Cc1cccs1 (centres undefined),nt,nt,-3.5,nt,nt,nt
O=C(NC1CCCCC1)N1CCCC(c2nc(-c3cccs3)no2)C1 (centres undefined),-11.8%,?,-2.0,-15.1,i,i
COC(=O)[C@]12C[C@H](CC(=O)NCc3cccc4ccccc34)C(=O)N(Cc3ccco3)C1=C[C@H](C(C)(C)C)O[C@@H]2C,nt,nt,-3.7,nt,nt,nt
Cc1cccc(C(=O)Nc2cccc(C(=O)N/N=C/c3ccc4c(c3)OCO4)c2)c1,-1.8%,29.2%,-7.2,-13.7,i,13µM*
CCOC(=O)N1C(=O)C[C@](Sc2ccc(OC)cc2)(C(=O)N2CCCC2)[C@H]1c1ccc(OC)cc1,nt,nt,-8.5,nt,nt,nt
O=C(Nc1ccccc1)OCCN1C(=O)CCC12CCC(c1ccc(Cl)cc1)CC2 (centres undefined),nt,nt,1.6,nt,nt,nt
SMILES,A549 viability,Nrf2 inh,PI4K2A block,Giardia kill,KB-V1 cytotox,KB-3-1 tox
CN(Cc1nccn1C)C(=O)c1cc(COc2ccc3ncccc3c2)on1,-7.1%,20.6µM*,1.7,-14.2,i,i
O=S(=O)(c1ccc2c(c1)OCCO2)N1CCN(S(=O)(=O)c2ccc(F)cc2F)CC1,2.4%,7.1%,nt,nt,nt,nt
COc1ccc(-n2c(SCc3ccc([N+](=O)[O-])cc3)nnc2-c2ccco2)cc1,nt,nt,3.0,nt,nt,nt
COc1ccc(S(=O)(=O)NCc2ccccn2)cc1NC(=O)c1ccc(C)cc1,-25.5%,10.1%,-6.8,-18.8,?,9.2µM*
Cc1ccccc1C(=O)/C=C1/c2ccccc2CC(C)(C)N1C,-4.8%,nt,2.9,8.2,i,i
NC1(C(=O)O)CCCCC1,nt,nt,-2.6,nt,nt,nt
O=C(Nc1ccc(F)cc1)c1cc(S(=O)(=O)Nc2ccc(F)cc2)cs1,?,18.4µM*,-2.5,-11.3,i,i
Cc1cc(-c2csc3nc[nH]c(=S)c23)cc(C)c1C,?,23.1µM*,-2.2,12.6,?,?
CCOC(=O)CNC(=O)N1CCc2ccc(NC(=O)c3ccccc3Cl)cc2C1,-4.8%,-3.9%,2.6,12.3,?,i
Cc1nc2ccccc2nc1/C=C/c1ccc(N(C)C)cc1,nt,nt,nt,nt,?,5.17µM*
Cc1ccn2cc(-c3ccc(NS(=O)(=O)c4ccccc4)cc3)nc2c1,-10.6%,-19.5%,2.9,6.9,16.4µM*,i
COc1cccc(/C=N/Nc2nc3ccccc3[nH]2)c1OC,5.9%,6.2%,-0.3,-17.0,i,i
COc1ccc(NC(=O)c2csc(Cc3ccc(Cl)cc3)n2)cc1,7.2%,8.8%,7.0,-29.5,i,i
N=c1ccn2c(n1)OC1C(O)C(CO)OC12 (centres undefined),-0.4%,0.184µM*,1.1,-6.6,i,i
c1ccc(-c2cc(-c3nnc4n3N=C(c3ccc5ccccc5c3)CS4)[nH]n2)cc1,?,?,8.7,-4.5,7.31µM*,i
CCOc1ccccc1C(=O)N1CCC(c2nc3ccccc3o2)CC1,6.1%,-24.7%,-3.4,nt,nt,nt
